A short description of assay [1]: qHTS assay to identify aromatase inhibitors - cell viability counter screen (AID 743084;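 also: cells stimulated with testosterone during compound exposure; nearly all actives have a fitted effect of over 55% in size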). (In general: Quantitative high-throughput screening tests each substance at several concentrations.)
In assay [2] the target is Aryl hydrocarbon receptor (Homo sapiens) (UniProt P35869). Put plainly: qHTS assay to identify small molecule that activate the aryl hydrocarbon receptor (AhR) signaling pathway (AID 743085).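 Also: HG2L7.5c1 human HepG2 liver cells with stably integrated DRE-driven firefly reporter; series mostly up to about 70 µM; nearly all actives have a fitted effect of over 15% in size.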 In outline:
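Luminescence (ONE-Glo) from a dioxin-responsive-element luciferase reporter in HG2L7.5c1 HepG2 cells after 24 hr compound exposure at 37C; viability measured by CellTiter-Fluor fluorescence beforehand.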

The nature of assay [3]: qHTS assay to identify small molecule that activate the aryl hydrocarbon receptor (AhR) signaling pathway - cell viability counter screen (AID 743086).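 Also: HepG2 liver cells carrying the AhR DRE luciferase reporter; series mostly up to about 70 µM; nearly all actives have a fitted effect of over 45% in size.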 The gist of the method:
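HepG2-AhR-luc (HG2L7.5c1) cells, 4000/well, were preincubated 5 h at 37C, exposed to compound in qHTS format for 24 hr at 37C, then given CellTiter-Fluor for 30 min; viability was read as fluorescence in the reporter wells.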

Assay [4] concerns the target Peroxisome proliferator-activated receptor gamma (Homo sapiens) (UniProt P37231). The assay can be described thus: qHTS assay to identify small molecule antagonists of the peroxisome proliferator-activated receptor gamma (PPARg) signaling pathway (AID 743191; calls by dose curve; also: series mostly up to about 63 µM; nearly all actives have a fitted effect of over 30% in size). The gist of the method:
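GeneBLAzer PPARg UAS-bla HEK293H cells carrying a UAS-driven beta-lactamase reporter were plated at 3000 cells/well, preincubated 5 h at 37C, then given compound for 17 h at 37C; LiveBLAzer B/G FRET substrate was read after 1 h at room temperature.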

Assay [5] can be described thus: qHTS assay to identify small molecule antagonists of the peroxisome proliferator-activated receptor gamma (PPARg) signaling pathway - cell viability counter screen (AID 743194). Also: nearly all actives have a fitted effect of over 55% in size. The note with it: Potency: co-treated with 50 nM rosiglitazone. In outline:
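PPARg-UAS-bla HEK293H cells were plated, rested 5 h at 37 C, then treated with compounds plus rosiglitazone (50 nM final) for 17 h at 37 C; viability was then read by CellTiter-Glo luminescence after 30 min at room temperature.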

A short description of assay [6]: qHTS assay for small molecule agonists of the antioxidant response element (ARE) signaling pathway (AID 743202; active = well fitted activation curve with a large enough effect in the signal ratio in the repeat runs, not every such curve was filed as active; the % refers to the signal ratio). The gist of the method: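 Read-out: LiveBLAzer B/G FRET substrate fluorescence after 2 h at room temperature, following 16 h compound treatment at 37 C of HepG2 cells carrying an ARE-driven beta-lactamase reporter.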
Assay [7] in a line: qHTS assay for small molecule agonists of the antioxidant response element (ARE) signaling pathway - cell viability counter screen (AID 743203; calls by dose curve; also: nearly all actives have a fitted effect of over 55% in size). In outline: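 Compounds in DMSO were pinned onto ARE-bla HepG2 cells plated 5 hrs earlier at 2,000 cells/well. Sixteen hours later at 37C/5% CO2, CellTiter-Glo was added and luminescence measured after 30 min at room temperature.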
A short description of assay [8]: qHTS assay for small molecule activators of the heat shock response signaling pathway - cell viability counter screen (AID 743209). Also: nearly all actives have a fitted effect of over 50% in size. In outline: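 Counter screen for cytotoxicity in HeLa HSE-bla reporter cells. Treatment was 5 h at 37 C; viability was detected by luminescent ATP assay (CellTiter-Glo) in the same wells as the beta-lactamase read.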
Assay [9] in a line: qHTS assay for small molecule activators of the heat shock response signaling pathway (AID 743210; active = well fitted activation curve with a large enough effect in the signal ratio in the repeat runs, with a control signal flat, not every such curve was filed as active; the % refers to the signal ratio; also: series mostly up to about 63 µM). In outline:
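HSE-bla HeLa cells (beta-lactamase reporter under heat shock response elements) were exposed to compounds for 5 h at 37 C, then loaded with LiveBLAzer B/G FRET substrate for 2.5 h at room temperature before fluorescence reading.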

The nature of assay [10]: qHTS assay to identify small molecule agonists of the peroxisome proliferator-activated receptor delta (PPARd) signaling pathway - cell viability counter screen (AID 743211). Also: nearly all actives have a fitted effect of over 55% in size. Also: potency is read from the fitted curve at half-maximal effect. In outline: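 Viability was measured as CellTiter-Glo luminescence (30 min, room temperature) in the same wells as the beta-lactamase readout. GeneBLAzer PPARd UAS-bla HEK293H cells received compound after 5 h plating and were incubated 17 h at 37 C.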

Assay [11] addresses Peroxisome proliferator-activated receptor delta (Homo sapiens) (UniProt Q03181). Put plainly: qHTS assay to identify small molecule agonists of the peroxisome proliferator-activated receptor delta (PPARd) signaling pathway (AID 743212; calls by dose curve). The gist of the method:
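GeneBLAzer PPARd UAS-bla HEK293H cells (beta-lactamase reporter under UAS control), plated and rested 5 h at 37 C, then exposed to compounds in DMSO at 37 C; LiveBLAzer B/G FRET substrate added, 2 h room temperature, fluorescence read.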

Assay [12] is described as follows: qHTS assay to identify small molecule antagonists of the peroxisome proliferator-activated receptor delta (PPARd) signaling pathway - cell viability counter screen (AID 743213). Also: nearly all actives have a fitted effect of over 50% in size. The gist of the method: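 Agonist-stimulated (L165041, 300 nM final) HEK293H PPARd UAS-bla cells are exposed to compounds for 17 h at 37 C, and ATP-based luminescence (CellTiter-Glo) from the same wells reports cytotoxicity.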

Assay [13] deals with Bile acid receptor (Homo sapiens) (UniProt Q96RI1). Put plainly: qHTS assay to identify small molecule antagonists of the farnesoid-X-receptor (FXR) signaling pathway (AID 743217; active = well fitted inhibition curve with a large enough effect in the signal ratio in the repeat runs, not every such curve was filed as active; the % refers to the signal ratio). The gist of the method:
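In this cell-based antagonist screen, inhibition of CDCA-driven (50 uM final) UAS-beta-lactamase expression in HEK 293T cells was measured by FRET fluorescence following 16 h compound exposure at 37 °C.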

Assay [14] can be described thus: qHTS assay to identify small molecule agonists of the farnesoid-X-receptor (FXR) signaling pathway - cell viability counter screen (AID 743218). Also: nearly all actives have a fitted effect of over 45% in size. Also: potency is read from the fitted curve at half-maximal effect. The gist of the method:
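After 16 h at 37 C with test compounds, FXR-bla HEK 293T cells were given LiveBLAzer B/G substrate for 2 h at RT and then CellTiter-Glo; luminescence was taken after 30 min.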

The target in assay [15] is Bile acid receptor (Homo sapiens) (UniProt Q96RI1). The assay can be described thus: qHTS assay to identify small molecule agonists of the farnesoid-X-receptor (FXR) signaling pathway (AID 743220; active = well fitted activation curve with a large enough effect in the signal ratio in the repeat runs, not every such curve was filed as active; the % refers to the signal ratio). The gist of the method: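 Beta-lactamase reporter under UAS control in GeneBLAzer FXR HEK 293T cells (5000/well) measured with LiveBLAzer FRET substrate after 2 h at room temperature. Compound exposure lasted 16 h at 37C.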
Chain of Bile acid receptor (Homo sapiens) (Q96RI1 whole entry, looked up): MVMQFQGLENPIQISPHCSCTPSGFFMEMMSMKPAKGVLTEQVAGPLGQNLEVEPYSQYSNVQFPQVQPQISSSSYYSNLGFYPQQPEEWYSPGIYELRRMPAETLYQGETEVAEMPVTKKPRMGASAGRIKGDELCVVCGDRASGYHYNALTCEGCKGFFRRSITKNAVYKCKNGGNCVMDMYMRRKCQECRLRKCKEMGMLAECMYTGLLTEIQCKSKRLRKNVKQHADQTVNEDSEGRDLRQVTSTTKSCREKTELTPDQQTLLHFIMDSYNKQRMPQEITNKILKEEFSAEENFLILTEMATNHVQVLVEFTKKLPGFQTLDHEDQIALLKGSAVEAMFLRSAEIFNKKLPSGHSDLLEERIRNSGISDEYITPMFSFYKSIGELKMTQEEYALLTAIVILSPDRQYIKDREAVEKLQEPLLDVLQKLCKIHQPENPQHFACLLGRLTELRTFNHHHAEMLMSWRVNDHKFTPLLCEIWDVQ

Assay [16] in a line: qHTS assay to identify small molecule antagonists of the farnesoid-X-receptor (FXR) signaling pathway - cell viability counter screen (AID 743221; active = well fitted cell-killing curve with a large enough effect in the repeat runs, not every such curve was filed as active; also: nearly all actives have a fitted effect of over 50% in size; also: potency is read from the fitted curve at half-maximal effect). In outline:
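Cytotoxicity counter screen run in the FXR-bla reporter wells: HEK 293T cells exposed to compound with 50 uM (final) chenodeoxycholic acid for 16 h, 37 C, then viability measured by CellTiter-Glo luminescence after 30 min, room temperature.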

The target of assay [17] is Peroxisome proliferator-activated receptor gamma (Homo sapiens) (UniProt P37231). The assay can be described thus: qHTS assay to identify small molecule agonists of the peroxisome proliferator-activated receptor gamma (PPARg) signaling pathway (AID 743094; active = well fitted activation curve with a large enough effect in the signal ratio in the repeat runs, not every such curve was filed as active; the % refers to the signal ratio). The gist of the method: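 Following 5 h plating at 37C, PPARg-bla HEK293H cells receive compound or DMSO for 17 h; fluorescence intensity is recorded after LiveBLAzer B/G loading for 1 h at room temperature.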
Chain of Peroxisome proliferator-activated receptor gamma (Homo sapiens) (P37231 whole entry, looked up): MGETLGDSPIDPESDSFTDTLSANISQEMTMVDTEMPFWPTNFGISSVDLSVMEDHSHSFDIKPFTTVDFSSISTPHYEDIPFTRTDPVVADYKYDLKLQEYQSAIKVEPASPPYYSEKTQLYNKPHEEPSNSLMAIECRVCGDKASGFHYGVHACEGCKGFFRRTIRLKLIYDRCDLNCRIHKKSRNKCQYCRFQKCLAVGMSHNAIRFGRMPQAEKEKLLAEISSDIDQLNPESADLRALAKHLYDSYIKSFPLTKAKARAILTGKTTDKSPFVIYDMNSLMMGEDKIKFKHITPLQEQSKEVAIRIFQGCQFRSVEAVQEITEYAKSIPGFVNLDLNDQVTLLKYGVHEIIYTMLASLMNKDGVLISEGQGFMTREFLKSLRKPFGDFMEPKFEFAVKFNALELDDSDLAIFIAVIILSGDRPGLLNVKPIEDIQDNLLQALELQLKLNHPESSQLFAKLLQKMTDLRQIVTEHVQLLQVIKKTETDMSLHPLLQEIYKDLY

The target of assay [18] is Vitamin D3 receptor (Homo sapiens) (UniProt P11473). The assay can be described thus: qHTS assay to identify small molecule agonists of the vitamin D receptor (VDR) signaling pathway (AID 743222; calls by dose curve). In outline:
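VDR-bla cells were seeded, left 4 h, treated with compounds in DMSO for 16 h, incubated 2 h at RT with B/G FRET substrate, and read for fluorescence.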

Assay [19] has as its target Peroxisome proliferator-activated receptor delta (Homo sapiens) (UniProt Q03181). The assay can be described thus: qHTS assay to identify small molecule antagonists of the peroxisome proliferator-activated receptor delta (PPARd) signaling pathway (AID 743215; active = well fitted inhibition curve with a large enough effect in the signal ratio in the repeat runs, not every such curve was filed as active; the % refers to the signal ratio; also: series mostly up to about 62 µM). The gist of the method:
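With L165041 present at 300 nM final, compounds were incubated 17 h at 37 C on PPARd UAS-bla HEK293H cells. A FRET-based beta-lactamase substrate was then applied for 2 h at room temperature and fluorescence intensity recorded.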

The target of assay [20] is Vitamin D3 receptor (Homo sapiens) (UniProt P11473). The assay can be described thus: qHTS assay to identify small molecule antagonists of the vitamin D receptor (VDR) signaling pathway (AID 743223; active = well fitted inhibition curve with a large enough effect in the signal ratio in the repeat runs, not every such curve was filed as active; the % refers to the signal ratio). In outline:
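Antagonist mode: compound added to VDR-bla cells alongside agonist 1alpha,25-dihydroxyvitamin D3 (3 nM final), incubation 16 h at 37C. Read-out is LiveBLAzer FRET fluorescence, 2 h at room temperature.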

Inconclusive results are not listed. A structure can be active in one record and inactive in another. Activity calls are given as the source filed them. Unless noted, calls follow the shape of the dose curve; as a rule, active = well fitted curve in the direction sought with a large enough effect in the repeat runs; inconclusive = weak or mixed curves; inactive = no such curve, though single readings can be large; an effect the other way counts as inactive or inconclusive.

Consider nine compounds from PubChem BioAssay (Tox21).

Chain of Peroxisome proliferator-activated receptor delta (Homo sapiens) (Q03181 whole entry, looked up): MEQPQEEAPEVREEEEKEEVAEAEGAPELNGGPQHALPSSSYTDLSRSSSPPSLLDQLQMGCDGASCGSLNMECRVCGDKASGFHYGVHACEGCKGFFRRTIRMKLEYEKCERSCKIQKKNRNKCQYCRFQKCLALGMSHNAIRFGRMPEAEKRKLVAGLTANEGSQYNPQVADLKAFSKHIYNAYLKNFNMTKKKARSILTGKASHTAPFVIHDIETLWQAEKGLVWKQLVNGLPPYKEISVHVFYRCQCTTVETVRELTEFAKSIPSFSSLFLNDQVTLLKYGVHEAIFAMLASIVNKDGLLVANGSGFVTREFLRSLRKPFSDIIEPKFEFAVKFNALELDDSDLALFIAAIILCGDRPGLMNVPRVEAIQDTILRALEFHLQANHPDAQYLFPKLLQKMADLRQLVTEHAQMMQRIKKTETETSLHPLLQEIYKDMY
Chain of Aryl hydrocarbon receptor (Homo sapiens) (P35869 whole entry, looked up): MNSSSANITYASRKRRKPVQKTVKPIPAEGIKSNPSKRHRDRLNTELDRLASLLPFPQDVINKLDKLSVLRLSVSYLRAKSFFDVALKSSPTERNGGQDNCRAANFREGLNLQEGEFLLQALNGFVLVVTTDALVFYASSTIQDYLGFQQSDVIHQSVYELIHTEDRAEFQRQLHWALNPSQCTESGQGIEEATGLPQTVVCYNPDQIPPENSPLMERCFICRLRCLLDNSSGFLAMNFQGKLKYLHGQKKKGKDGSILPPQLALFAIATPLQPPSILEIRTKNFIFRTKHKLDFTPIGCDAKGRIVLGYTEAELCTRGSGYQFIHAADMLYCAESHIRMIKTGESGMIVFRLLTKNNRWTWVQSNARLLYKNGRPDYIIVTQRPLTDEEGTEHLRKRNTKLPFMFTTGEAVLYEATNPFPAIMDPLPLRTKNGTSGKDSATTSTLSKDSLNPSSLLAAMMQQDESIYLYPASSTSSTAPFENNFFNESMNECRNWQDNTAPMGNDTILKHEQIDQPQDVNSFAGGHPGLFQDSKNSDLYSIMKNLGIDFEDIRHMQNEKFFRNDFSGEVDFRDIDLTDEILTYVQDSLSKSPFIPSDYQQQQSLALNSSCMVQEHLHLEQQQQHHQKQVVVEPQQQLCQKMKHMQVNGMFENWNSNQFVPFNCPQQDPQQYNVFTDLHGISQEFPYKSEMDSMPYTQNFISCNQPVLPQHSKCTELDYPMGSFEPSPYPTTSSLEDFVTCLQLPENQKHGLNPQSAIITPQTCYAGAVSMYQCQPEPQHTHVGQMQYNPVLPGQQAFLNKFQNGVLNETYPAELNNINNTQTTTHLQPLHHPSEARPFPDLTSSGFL
Chain of Vitamin D3 receptor (Homo sapiens) (P11473 whole entry, looked up): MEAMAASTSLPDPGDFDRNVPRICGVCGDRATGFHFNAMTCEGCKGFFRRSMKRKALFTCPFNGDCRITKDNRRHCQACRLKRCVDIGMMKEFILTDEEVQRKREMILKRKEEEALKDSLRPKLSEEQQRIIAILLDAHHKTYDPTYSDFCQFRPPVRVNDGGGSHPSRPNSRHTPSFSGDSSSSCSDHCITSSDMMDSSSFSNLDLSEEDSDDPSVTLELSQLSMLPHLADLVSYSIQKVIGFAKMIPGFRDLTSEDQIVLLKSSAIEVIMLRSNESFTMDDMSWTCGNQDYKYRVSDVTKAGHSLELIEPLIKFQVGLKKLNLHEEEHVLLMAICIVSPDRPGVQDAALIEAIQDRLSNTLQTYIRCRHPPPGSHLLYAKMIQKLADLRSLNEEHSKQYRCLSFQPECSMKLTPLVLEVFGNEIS

With `CCOc1nc(F)cc2nc(S(=O)(=O)Nc3c(Cl)cccc3Cl)nn12`, the Potency entry in assay [1], in assay [2], in [3], in assay [4], in [5] and in [6] was “inactive” in each case. Further, the Potency entry in assay [7], in assay [8], in assay [10], in [12], in [13] and in assay [14] was “inactive” throughout. In [16], the Potency result was “inactive”. The compound was classed as inactive in assay [9], in assay [11] and in assay [15].

`[CH3][Sn]([CH3])([Cl])[Cl]`: the Potency entry in [1], in assay [2], in assay [3], in [17], in assay [5] and in assay [7] was “inactive” throughout. Moreover, the Potency result in assay [8] and in assay [12] was “inactive” in each case. For the same compound, the Potency was 55.9 µM (active) and inactive in assay [14]; 55.9 µM (active) and inactive in assay [16]. Besides, the call in assay [18] was inactive.

As for `CN1C(=O)NC(=O)C(C)(C2=CCCCC2)C1=O` (centres undefined), the Potency entry in [1], in assay [2], in assay [3], in assay [17], in assay [5] and in assay [6] was “inactive” in each case. Also, the Potency entry in [7], in assay [8], in [10], in assay [12], in assay [19] and in assay [14] was “inactive” each time. Besides, the Potency entry in assay [16] is “inactive”. The compound was called inactive in assay [9] and in assay [11].

For `O=C(OC1CCCCC1)c1ccccc1C(=O)OC1CCCCC1`, the Potency result in assay [1], in assay [2], in [3], in [17], in assay [7] and in [8] was “inactive” in each case. Further, the Potency result in assay [14] and in assay [16] was “inactive” each time. In addition, the outcome in [9] and in assay [20] was inactive. The Potency in [10] is 46 µM (active).

On to `Brc1ccc(Oc2ccccc2)cc1`, for which the Potency result in assay [1], in [2], in [3], in assay [17], in [5] and in assay [6] was “inactive” throughout. In addition, the Potency result in [7], in [8], in [10], in assay [12], in assay [19] and in [14] was “inactive” each time. For the same compound, the Potency entry in assay [16] is “inactive”. The call in assay [9], in assay [11], in assay [18] and in assay [20] was inactive.

Turning to `Nc1nc(=S)[nH][nH]1`, the Potency result in [1], in assay [2], in assay [3], in [17], in assay [5] and in assay [6] was “inactive” each time. Besides, the Potency result in assay [7], in assay [8], in assay [10], in assay [19], in [14] and in [16] was “inactive” throughout. Also, the outcome in assay [9], in assay [11], in assay [18] and in assay [20] was inactive.

`C[C@H]1CNCCc2ccc(Cl)cc21`: the Potency entry in assay [1], in assay [2], in assay [3], in assay [17], in assay [5] and in assay [7] was “inactive” in each case. The Potency entry in assay [8], in assay [10], in assay [19], in assay [13], in [14] and in assay [16] was “inactive” throughout. The compound was called inactive in assay [9], in [11], in assay [15] and in assay [18].

On to `Cc1ccc2ccccc2c1`, for which the Potency entry in [1], in [2], in [3], in assay [17], in assay [5] and in [7] was “inactive” in each case. Besides, the Potency entry in assay [8], in assay [10], in [12], in [19], in assay [13] and in assay [14] was “inactive” each time. The Potency result in assay [16] was “inactive”. Further, the outcome in [9], in [11] and in [15] was inactive.

In the case of `COCC(C)N(C(=O)CCl)c1c(C)csc1C` (centres undefined), the Potency entry in [1], in assay [2], in [3], in assay [17], in assay [5] and in assay [8] was “inactive” throughout. Also, the Potency result in assay [10], in [13] and in [16] was “inactive” each time. For the same compound, the compound was called inactive in assay [9] and in assay [15].
